Data published in PubChem BioAssay AID1851 (National Center for Advancing Translational Sciences (NCATS), 2009).
Among all 16,000 compounds or so, about 5,700 (36%) were called active. Not shown: some 24% with an inconclusive outcome. The list shows a part of the results. Values without a mark were called inactive. The call rests on the fitted dose curve; in most records, active means well fitted curve in the direction sought with a large enough effect; inconclusive means small, poorly fitted or top-dose-only effect, or effect the other way; inactive means no such curve, though single readings can be large or run the other way.
On the % scale 0 is the no-effect control and ±100 the full control effect.

These compounds were tested against Cytochrome P450 1A2 (Homo sapiens) (UniProt P05177) (assay: Cytochrome panel assay with activity outcomes). Conditions: recombinant CYP, pro-luciferin dealkylation, luminescence, p450-cyp1a2; series mostly up to 57.1 µM; activity, negative = inhibition: at the top concentration.
Chain of Cytochrome P450 1A2 (Homo sapiens) (P05177 whole entry, looked up): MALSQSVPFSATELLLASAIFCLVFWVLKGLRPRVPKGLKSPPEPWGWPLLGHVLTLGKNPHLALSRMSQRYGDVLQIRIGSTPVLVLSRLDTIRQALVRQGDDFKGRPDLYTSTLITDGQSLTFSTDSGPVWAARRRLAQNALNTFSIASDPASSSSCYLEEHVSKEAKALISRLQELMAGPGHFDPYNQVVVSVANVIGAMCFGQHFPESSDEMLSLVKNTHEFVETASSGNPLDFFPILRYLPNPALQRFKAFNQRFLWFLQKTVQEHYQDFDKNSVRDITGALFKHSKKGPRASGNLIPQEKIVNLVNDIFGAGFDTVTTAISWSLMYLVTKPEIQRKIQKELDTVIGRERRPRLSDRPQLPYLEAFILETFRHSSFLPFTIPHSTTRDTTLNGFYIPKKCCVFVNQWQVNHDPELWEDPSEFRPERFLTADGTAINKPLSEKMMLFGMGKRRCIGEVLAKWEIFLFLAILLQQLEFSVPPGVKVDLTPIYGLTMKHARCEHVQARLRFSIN
CN(C)c1ccc(-c2ccc3ncnc(N(C)C)c3c2)cc1 was tested, and the AC50 was 0.158 µM (active).
For Cc1nnc(NC(=O)c2oc3c(ccc4ccccc43)c2C)s1, the AC50 was 0.2 µM (active).
With CN1CCN(c2nc(-c3cccc(C#N)c3)nc3ccccc23)CC1 the AC50 was 1.58 µM (active).
For Cc1ccc(N=C/C(C(=O)C(F)(F)F)=C(\O)c2cccs2)cc1, the AC50 was 12.6 µM (active).
For COc1ccccc1CNc1ccnc(-c2ccccc2C(F)(F)F)n1, the AC50 was 10 µM (active).
Cc1cccc(CN(C)CCc2ccccn2)c1 was tested, and the “activity, negative = inhibition” value was -8.65%.
COc1ccc(CCNC(=O)CC(NS(=O)(=O)c2ccc(NC(C)=O)cc2)C(C)C)cc1OC (stereo not drawn) was tested, and the “activity, negative = inhibition” value was -6.9%.
With COc1ccc(N2CCN(C(=N)/C(C(C)=O)=C(\C)O)CC2)cc1 the “activity, negative = inhibition” value was -6.13%.
For O=C(CSc1nc2ccccc2c(=O)n1NC(=O)Cc1ccccc1)NCc1ccccc1Cl, the AC50 was 15.8 µM (active).
With O=C(Nc1ccccc1)N1CC2(CCN(C(=O)c3cc(C(F)(F)F)cc(C(F)(F)F)c3)CC2)C1 the AC50 was “inactive”.
With COc1ccc(C2=Nc3cccc4cccc(c34)N2)cc1 the AC50 was 0.631 µM (active).
In the case of Cc1cnc(CNc2ccnc(-c3ccccc3C(F)(F)F)n2)cn1, the AC50 is reported as 15.8 µM (active).
O=C(NCCO[N+](=O)[O-])c1cccnc1 was tested, and the “activity, negative = inhibition” value was -19.7%.
In the case of Cn1c(=O)[nH]c(=O)c2c1nc(NCCCO)n2CCCc1ccccc1, the “activity, negative = inhibition” value is reported as -26.4%.
For O=C1[C@@H]2[C@@H]3C=C[C@H]([C@@H]2C(=O)N1CN1CCSCC1)[C@@H]1[C@@H]2C(=O)N(CN4CCSCC4)C(=O)[C@@H]2[C@H]31, the “activity, negative = inhibition” value was -13.4% [at 11.4 µM].
With Cc1n[nH]c(C)c1S(=O)(=O)N1CCC(C(=O)O)CC1 the “activity, negative = inhibition” value was 1.2%.
In the case of CCNC(=O)C1CC(=O)OC12CCCCC2 (stereo not drawn), the “activity, negative = inhibition” value is reported as 14.9%.
For CCCCCOc1ccc(OC(=O)c2ccncc2)cc1, the AC50 was 12.6 µM (active).
With CCOc1nc(NCCN2CCOCC2)nc(Nc2ccc(C)cc2)n1 the “activity, negative = inhibition” value was -28%.
In the case of COc1ccc2c(c1)CCc1c(C(=O)N3CCCCCC3)noc1-2, the AC50 is reported as 6.31 µM (active).
With CNc1ccnc(-c2ccccc2C)n1 the AC50 was 5.01 µM (active).
CCN1CCCC1CNC(=O)C1c2cc(OC)c(OC)cc2C(=O)N(C)C1c1cccnc1 (stereo not drawn) was tested, and the “activity, negative = inhibition” value was -18.2%.
CC(C)COP(=O)(OCC(C)C)C(O)c1ccccc1F (stereo not drawn) was tested, and the “activity, negative = inhibition” value was -3.98%.
With CC(=O)[C@@H]1CC[C@@H]2[C@@H]3C[C@H](C)C4=CC(=O)CC[C@@]4(C)[C@H]3[C@H](O)C[C@]21C the AC50 was “inactive”.
In the case of O=C(/C=C/c1cccc(Cl)c1)Nc1ccncc1, the AC50 is reported as 2 µM (active).
In the case of COc1cccc(Cn2c(=O)cnc3cnc(OCc4ccccc4)nc32)c1, the AC50 is reported as 12.6 µM (active).
Cc1noc(C)c1C(=O)N1CCC2(CC1)CN(c1ccccc1)C2 was tested, and the “activity, negative = inhibition” value was -18.7%.
Compound O=S(=O)(O)[C@@H](CO)c1ccccc1 (tested in a mixture with another compound) has an activity, negative = inhibition of -1.9% [at 2.29 µM].
With Sc1ccc2ccccc2c1CNCc1ccccc1 the AC50 was 1.26 µM (active).
Cc1nnc(NC(=O)CSc2ncnc3c2cnn3-c2ccccc2C)s1 was tested, and the “activity, negative = inhibition” value was 1.29%.
With O=C1CSc2ccc(C(=O)NCCC3=CCCCC3)cc2N1 the AC50 was 3.16 µM (active).
CC(C)Cn1c(-c2nn(C)cc2Cl)n[nH]c1=S was tested, and the AC50 was 25.1 µM (active).
With CN(C)C(=O)c1ccc(-c2ccc3ncnc(NCc4cccs4)c3c2)cc1 the AC50 was 15.8 µM (active).
With Cc1cccc(NC2(C(F)(F)F)N=C(c3ccccc3)NC2=O)n1 (stereo not drawn) the “activity, negative = inhibition” value was -7.41%.
C=C(C)COc1ccc2c(c1)CCC1C2CC[C@]2(C)C(=O)/C(=N/O)CC12 (stereo partly drawn) gave an activity, negative = inhibition of -13.8% [at 11.4 µM].
With COc1ccc(Oc2ncc3ncc(=O)n(C[C@H]4CCCO4)c3n2)cc1 the AC50 was 6.31 µM (active).
With CC(C)C(=O)Cc1ccc2ccccc2n1 the AC50 was 3.16 µM (active).
With COc1ccc(-c2noc(N(C)CC(=O)Nc3cccc(C(F)(F)F)c3)n2)cc1 the AC50 was 5.01 µM (active).
CCN(CC)CCNC(=O)c1ccc(Cl)c(S(=O)(=O)Nc2ccccc2OC)c1 was tested, and the “activity, negative = inhibition” value was -18.8%.
In the case of CCCC/C=C/C(NC(=O)Oc1cccc(C(F)(F)F)c1)c1ccccc1 (stereo not drawn), the AC50 is reported as 2.51 µM (active).
CC(=O)O[C@H]1CC[C@@]2(C)C(=CC[C@@H]3[C@@H]4CC[C@H](c5cc(C(F)(F)F)n(C(C)=O)n5)[C@]4(C)CC[C@@H]32)C1 gave an activity, negative = inhibition of -13.7% [at 11.4 µM].
In the case of O=C(Nc1ccc(F)cc1Cl)c1ccc2c(=O)n3c(nc2c1)CCCCC3, the AC50 is reported as 5.01 µM (active).
In the case of CCCOc1ccc(C2C(=O)N(C3CCCCC3)CC(=O)N2C2CC2)cc1OC (stereo not drawn), the “activity, negative = inhibition” value is reported as -13.6%.
For NCCSCCc1ccccc1, the AC50 was 5.01 µM (active).
In the case of COc1ccc2[nH]cc(CCNc3cc(-c4ccccc4OC)ncn3)c2c1, the AC50 is reported as 1.58 µM (active).
For O=c1cnc2cnc(Oc3ccccc3)nc2n1CCc1ccccc1, the AC50 was 3.16 µM (active).
With CC(C)OC(=O)c1nnn(-c2nonc2N)c1CSc1ccccn1 the AC50 was 1.78 µM (active).
With C[C@@H]1CC[C@H]2C(=O)NC[C@@H](O)CN2[C@@H]1c1ccc(Br)cc1 the activity, negative = inhibition was -9.06% [at 11.4 µM].
COCC(=O)N1CCC2(CC1)CN(c1ccccn1)C2 was tested, and the “activity, negative = inhibition” value was -4.74%.
In the case of Cc1ccc(C)c(NC(=O)c2ncn[nH]2)c1, the AC50 is reported as 15.8 µM (active).
For CC(=O)Nc1ccnc(-c2cccnc2)n1, the AC50 was 2.51 µM (active).
With O=C1[C@H]2[C@H]3[C@H](O)[C@H](O)C/C(=N/OC[C@@H](O)COCc4ccco4)[C@@H]3CC[C@@H]2C(=O)N1Cc1ccc2c(c1)OCO2 the activity, negative = inhibition was -3.61% [at 11.4 µM].
With CC1CSc2nc3sc4c(c3c(=O)n21)CCCC4 (stereo not drawn) the AC50 was 3.55 µM (active).
With Clc1ccc(-c2nnc(-c3ccc(Br)cc3)c(N3CCSCC3)n2)cc1 the AC50 was 1.12 µM (active).
With C[C@@]1(C(NC(=O)c2cccs2)c2ccc(-c3ccccc3)cc2)C[C@H]1C1CCCCC1 (stereo partly drawn) the “activity, negative = inhibition” value was -11%.
COC(=O)N1CCC2(CC1)CCN(c1ccccc1)CC2 was tested, and the “activity, negative = inhibition” value was -2.85%.
With Cc1cc(=O)oc(C)c1C(=O)NCc1ccccc1 the “activity, negative = inhibition” value was -3.38%.
With COc1ccc(-c2nc3cnc(Nc4cccc(OC)c4)nc3n(CCC#N)c2=O)cc1 the AC50 was 6.31 µM (active).
With COc1ccc(C(=O)N2CCC3(CCN(Cc4cc(C(F)(F)F)cc(C(F)(F)F)c4)CC3)CC2)cc1 the “activity, negative = inhibition” value was -5.69%.
In the case of COc1ccc2oc(-c3ccc(C)c(NC(=O)CSc4ccc(Cl)cc4)c3)nc2c1, the AC50 is reported as 3.16 µM (active).
Cn1c(=O)cnc2cnc(Nc3ccccc3)nc21 was tested, and the AC50 was 2 µM (active).
Cn1c[n+](C)cc1/C=N/O was tested, and the “activity, negative = inhibition” value was 13.8%.
COc1ccccc1-c1nc(N2CCN(C)CC2)c2ccccc2n1 was tested, and the AC50 was 12.6 µM (active).
In the case of Cc1ccc(NC(=O)c2ccc(CSc3nnc(-c4ccncc4)n3C)cc2)cc1, the “activity, negative = inhibition” value is reported as 7.07%.
O=C(N/N=C1/C[C@@H](O)[C@@H](O)[C@@H]2[C@H]3C(=O)N(c4ccc(F)cc4F)C(=O)[C@@H]3CC[C@H]12)OCc1ccccc1 was tested, and the activity, negative = inhibition was -2.59% [at 11.4 µM].
NC[C@H](O)C1CCCCCCC1 was tested, and the “activity, negative = inhibition” value was -18.7%.
With Cc1[nH]nc(-c2ccc(OCc3cnn(-c4ccccc4)c3)cc2O)c1Oc1ccccc1F the AC50 was 22.4 µM (active).
In the case of O=C(O)C/C(=C\c1ccco1)C(=O)O, the “activity, negative = inhibition” value is reported as -11.8% [at 2.29 µM].
With Cc1ccccc1OCCNC(=O)c1ccccc1Sc1ccccc1C#N the AC50 was 14.1 µM (active).
For O=C(O)C[C@H](Cc1ccccc1Cl)C(=O)O, the “activity, negative = inhibition” value was -17.6% [at 11.4 µM].
With COCCn1c(=O)c(-c2ccc(F)cc2)nc2cnc(N3CCOCC3)nc21 the AC50 was 5.01 µM (active).
N[C@H](C(=O)O)c1ccc(C(=O)O)c(O)c1 was tested, and the “activity, negative = inhibition” value was -0.752%.
C[C@H](Oc1ccccc1)C(=O)N[C@@H]1C(=O)N2[C@@H]1SC(C)(C)[C@@H]2C(=O)O gave an activity, negative = inhibition of -7.23% [at 25.6 µM].
Cc1cc(C)c(C(N)=O)c(NC(=O)Nc2ccccc2)n1 was tested, and the AC50 was 3.16 µM (active).
With CCc1ccccc1OC[C@@H](O)CN[C@H]1CCCc2ccccc21 the AC50 was 12.6 µM (active).
In the case of Cc1ccc(C(=O)NNC(=O)CSc2nnc3c(n2)[nH]c2ccc(F)cc23)cc1, the “activity, negative = inhibition” value is reported as -20.5%.
In the case of CCCCOC1(c2ccccc2)OC(=O)c2ccccc21 (stereo not drawn), the “activity, negative = inhibition” value is reported as -28.7%.
For C/C(=C\c1ccc(Cl)cc1)C(C)(C)C(=O)O, the activity, negative = inhibition was -17.1% [at 11.4 µM].
For N#CCCn1c(=O)c(-c2ccc(F)cc2)nc2cnc(OCc3ccccc3)nc21, the AC50 was 1.58 µM (active).
In the case of CC(C)Cn1c(-c2ccc(Cl)cc2)cnc1SCC(=O)N1CCOCC1, the AC50 is reported as 12.6 µM (active).
O=C(O)c1cc2c(cc1S(=O)(=O)O)[C@H]1[C@@H]([C@H]3[C@H]2[C@@]2(Cl)C(Cl)=C(Cl)[C@]3(Cl)C2(Cl)Cl)[C@]2(Cl)C(Cl)=C(Cl)[C@@]1(Cl)C2(Cl)Cl was tested, and the activity, negative = inhibition was -14.5% [at 11.4 µM].
In the case of COc1cccc(-c2nccc(NCc3ccccc3)n2)c1, the AC50 is reported as 0.501 µM (active).
C=CC(=O)NC(NC(=O)C=C)c1ccc(Br)cc1 was tested, and the “activity, negative = inhibition” value was -17.7%.
For Cc1ccc(OCC(=O)N/N=C\c2c(C)n(C)c3ccccc23)c([N+](=O)[O-])c1, the AC50 was 0.562 µM (active).
For Cc1ccccc1Cn1cc(NC(=O)CSc2nc3c(c(C(F)(F)F)n2)CCc2ccccc2-3)cn1, the AC50 was 7.08 µM (active).
In the case of CC(=O)SCC[N+](C)(C)C, the “activity, negative = inhibition” value is reported as -12.4%.
For CCOC(=O)C1CCCN(c2ncnc3c2cnn3-c2ccc(Cl)cc2)C1 (stereo not drawn), the AC50 was 8.91 µM (active).
With Cc1ccccc1CSc1nnc(-c2cccs2)n1Cc1ccco1 the AC50 was 4.47 µM (active).
With Cc1nc(SCC(=O)Nc2c(C)n(C)n(-c3ccccc3)c2=O)nc(C)c1C the “activity, negative = inhibition” value was -3.65%.
With COc1ccc(C(=O)N2CCC3(CCCN(C)C3)CC2)cc1 the AC50 was “inactive”.
In the case of O=C(c1cc(O)c(O)c([N+](=O)[O-])c1)c1ccccc1F, the “activity, negative = inhibition” value is reported as -20.4%.
In the case of CCn1c(SCc2ccc(C)cc2)nnc1-c1nn(-c2ccccc2)ccc1=O, the “activity, negative = inhibition” value is reported as -16.3%.
COc1ccc(CSC2=C(C#N)C(=O)NC3(CCCCC3)S2)cc1 showed an activity, negative = inhibition of -5.77% [at 2.29 µM].
In the case of O=c1ccc(Oc2nc(N3CCOCC3)nc(N3CCOCC3)n2)n[nH]1, the “activity, negative = inhibition” value is reported as 6.81%.
For CC1(C)CC2(CCO1)OC(=O)CC2C(=O)NCCc1ccccc1 (stereo not drawn), the “activity, negative = inhibition” value was 12.8%.
Brc1ccc(-c2nnc(-c3ccccc3)c(N3CCSCC3)n2)cc1 was tested, and the AC50 was 1.26 µM (active).
Nc1cc(=O)[nH]c(SCC(=O)Nc2ccc(S(=O)(=O)N3CCOCC3)cc2)n1 was tested, and the “activity, negative = inhibition” value was -6.97%.
CC1CN(C(=O)COc2ncnc3ccccc23)CC(C)O1 (stereo not drawn) was tested, and the “activity, negative = inhibition” value was -4.54%.
